# ARNT-TACC3 inh – ARNT/TACC3 interaction disruption; actives 0.66% (n = 390,000); AlphaScreen His-ARNT PAS-B/GST-TACC3 binding, luminescence; TACC3 fragment carries E629A point mutation; AID 623870; inhibition, % at 9.99 µM; Q9Y6A5;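 active means mean inhibition of replicates at least 50% and at least half of replicates each reaching 50%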
# PglD DTNB – PglD (C. jejuni) enzyme inhibition; purified PglD enzyme, DTNB colorimetric CoA detection; inhibition, % at 12.5 µM; actives 0.098% (n = 360,000); in the data active means inhibition above about 16%, passing the limit was not always enough
# F508del corr – CFTR F508del correction in bronchial cells. actives 0.36% (n = 350,000). activity (quench increase), % at 7.58 µM. AID 720511. CFBE cells, YFP halide quenching; stimulated with forskolin plus potentiator P3; % fluorescence drop versus neutral controls;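 active means mean added fluorescence quench of at least 8% versus neutral control, with both replicates also reaching 8%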;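 further: cells transiently co-express mutant CFTR-F508del with the halide-sensitive YFP; corrector assay measuring rescue of mutant channel to the surface after 24 h compound exposure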
# C2C12 statin – protects C2C12 myotubes from simvastatin toxicity; rescue of ATP level, % at 7.49 µM; AID 602340; ATP luminescence, 48 h; scaled: DMSO 0, geranylgeraniol control 100; actives 0.78% (n = 330,000);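 active means mean ATP rescue above about 67%, or every replicate alone reaching that limit, limit read from the data, passing the limit was not always enough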;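 further: myotubes were challenged with 10 µM simvastatin during compound exposure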
# Hits are given with their value; n = inactive; x = not tested or not shown. The list is not random: actives were taken first. Their share in the collection is about 1.4%.
SMILES,ARNT-TACC3 inh,PglD DTNB,F508del corr,C2C12 statin
O=C(Nc1nnc(-c2ccncc2)o1)C1CCCCC1,n,x,x,x
O=C(N[C@@H]1CC[C@H](CCNS(=O)(=O)c2ccccc2Cl)O[C@H]1CO)c1ccc(F)cc1,n,n,n,n
Cn1ncc(Cl)c1C(=O)Nc1cccc(Cl)c1,n,n,x,n
CO[C@H]1CN(C)C(=O)c2ccc(NC(C)=O)cc2OC[C@@H](C)N(C(=O)C2CC2)C[C@@H]1C,n,n,n,n
CC1CC(=O)c2c(cc3c(-c4c(O)cc(O)c5c(O)c6c(cc45)OC(C)CC6=O)c(O)cc(O)c3c2O)O1 (configuration not stated),95.7,n,x,n
CC(C)(C)NC(=O)CN(C(=O)Cn1nnc(-c2ccccc2F)n1)c1cccc2c1CCCC2,x,n,x,153
Cc1ccc(NC(=O)NCc2cccnc2)cc1,n,n,n,n
O=C(Nc1cccc(Cl)c1)N[C@@H]1CC[C@H](CCNC(=O)C2CCOCC2)O[C@@H]1CO,n,n,n,n
CO[C@@H](CN(C)S(=O)(=O)c1ccc(Cl)cc1)[C@H](C)CN(C(=O)Nc1ccccc1F)[C@@H](C)CO,n,n,n,n
Nc1ccn([C@@H]2O[C@H](CO)[C@@H](O)[C@@H]2O)c(=O)n1,n,n,19,n
COc1cc2c(cc1OC)C(C1C(=O)CCCC1=O)N(C(=O)CCl)CC2 (configuration not stated),n,n,n,n
CCOC(=O)c1sc(NC(=O)CNCc2ccccn2)c(C(=O)OCC)c1C,48.5,x,n,x
Cc1ccc(S(=O)(=O)n2nc(-c3ccco3)nc2SCc2ccccc2)cc1,n,n,x,109
O=[N+]([O-])c1ccc(O)c2cccnc12,n,n,n,n
O=[N+]([O-])c1cccnc1NCCNc1ncc(C(F)(F)F)cc1Cl,n,n,x,136.4
O=C(COC(=O)c1ccccc1NC(=O)c1ccco1)Nc1ncc(Cl)cc1Cl,n,n,x,94
O=C(Nc1nnc(C2=COCCO2)o1)C1CCCCC1,50,n,n,n
O=C(OCC(=O)N1CCN(C(=O)c2ccco2)CC1)c1ccccc1OCc1ccc(Cl)cc1,n,n,x,133
COc1ccc(CN2[C@@H](CO)[C@@H]3c4ccccc4N(C(=O)Nc4ccc(F)cc4)C[C@@H]32)cc1,n,n,n,n
CCOc1ccc(C(=O)NC2CC(C)(C)NC(C)(C)C2)cc1,n,n,n,n
CC12CC(NC(=O)N1c1cccc(C(=O)Nc3ncn[nH]3)c1)c1ccccc1O2 (configuration not stated),21,n,x,x
COc1ccccc1NC(=O)CSc1nn2c(=O)c(C)nnc2s1,x,n,n,n
Cc1cccc(NC(=S)N(CCN(C)C)Cc2cc3cccc(C)c3[nH]c2=O)c1,n,x,x,x
O=S(=O)(NCC[C@@H]1CC[C@H](NS(=O)(=O)c2cccc(Cl)c2)[C@@H](CO)O1)c1cccc(F)c1,n,n,n,n
O=C(C[C@@H]1C=C[C@H](NC(=O)Cc2cccnc2)[C@@H](CO)O1)Nc1ccc(-c2ccccc2)cc1,x,x,n,x
SMILES,ARNT-TACC3 inh,PglD DTNB,F508del corr,C2C12 statin
CC(C)C#Cc1ccc2c(c1)O[C@H](CN(C)C(=O)c1cccnc1)[C@H](C)CN([C@H](C)CO)S2(=O)=O,n,n,n,n
COc1ccc2c3c([nH]c2c1)[C@H](CO)N(S(C)(=O)=O)CC31CCN(C(=O)Cc2cccnc2)CC1,x,x,n,x
O=C(NCCN1C(=O)S/C(=C\c2ccc(OC(F)F)cc2)C1=O)c1cnccn1,n,x,13,x
Cc1cc2nc3c(=O)[nH]c(=S)[nH]c3nc2cc1NC(=O)C(F)(F)F,70,n,n,n
CCN1CCN(C(c2ccc(C(F)(F)F)cc2)c2ccc3cccnc3c2O)CC1 (configuration not stated),80,n,n,n
O=c1oc2cc(OCc3ccc(F)cc3F)ccc2cc1-c1ccccn1,n,n,x,130
C[C@@H]1CCCCO[C@H](CN(C)C(=O)Nc2ccc(F)cc2)[C@H](C)CN([C@@H](C)CO)C(=O)c2cc(NC(=O)Nc3ccc4c(c3)OCO4)ccc2O1,n,n,n,n

# Source: PubChem
